From PubChem BioAssay
POLB inh: inhibitors of human DNA polymerase beta; P06746; hit rate 1.3% among 340,000; Pol beta primer extension/strand displacement, fluorescence kinetic; AID 485314; Potency, µM (series often up to 114 µM), hits mostly inhibitors
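Pol beta (10 nM) was preincubated with compound for 15 min at room temperature. The reaction was then started with 50 nM substrate and read immediately and after a further 10 min at room temperature.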
POLI inh: blocks human DNA polymerase iota activity | Q9UNA4 | Potency, µM (highest dose often 115 µM), usual class: inhibitors | Pol iota fluorescent replication assay, 10 min | hit rate 1% among 390,000
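Pol iota at 10 nM preincubated 15 min with compounds at room temperature; reaction started with fluorescent substrate, 50 nM final. Fluorescence read kinetically at 0 and 10 min; buffer-only wells as negative control.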
Pol eta inh-1: DNA polymerase eta (human) inhibition | AID 588591 | hit rate 1.2% among 390,000 | recombinant Pol eta, fluorescent DNA replication assay | Potency, µM (highest dose often 114 µM), most hits filed as inhibitors | Q9Y253
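Pol eta at 10 nM preincubated with compounds 15 min at room temperature; reaction started with fluorescent substrate (50 nM final) and read kinetically at 0 and 10 min.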
WRN inhibitor: blocks human WRN helicase. Q14191. hit rate 0.46% among 360,000. AID 651768. WRN helicase unwinding, fluorescent forked duplex, kinetic. Potency, µM (highest dose often 114 µM), usual class: inhibitors; note: nearly all actives have a fitted effect of over 55% in size
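Screening of the MLSMR collection measured strand separation of a quenched forked DNA duplex (100 nM) by 20 nM WRN with 2 mM ATP, all final. Compounds were preincubated with enzyme 15 min at room temperature.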
FEN1 inh: inhibitors of human flap endonuclease 1; Recombinant FEN1 flap cleavage, fluorescence, 15 min; hit rate 0.35% among 390,000; Potency, µM (doses to about 114 µM), usual class: inhibitors; P39748; note: nearly all actives have a fitted effect of over 65% in size
Target sequence (P39748 whole entry, looked up): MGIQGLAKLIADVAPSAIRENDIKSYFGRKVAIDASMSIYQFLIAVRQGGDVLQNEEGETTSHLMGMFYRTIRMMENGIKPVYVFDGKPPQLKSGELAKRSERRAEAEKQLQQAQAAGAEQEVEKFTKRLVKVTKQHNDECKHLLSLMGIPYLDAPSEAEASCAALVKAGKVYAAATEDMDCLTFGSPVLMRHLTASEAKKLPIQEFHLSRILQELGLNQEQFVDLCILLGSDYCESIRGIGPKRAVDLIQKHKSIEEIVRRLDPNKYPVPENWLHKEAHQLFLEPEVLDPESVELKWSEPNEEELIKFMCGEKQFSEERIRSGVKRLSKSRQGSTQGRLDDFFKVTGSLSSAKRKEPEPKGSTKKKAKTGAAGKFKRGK
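FEN1 at 10 nM, compound pretreatment for 15 min (room temperature), 50 nM final substrate to initiate; endpoint reads at 0 and 15 min; DMSO-only plates used as vehicle background.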
Pol kappa inh-1: blocks human DNA polymerase kappa activity; purified Pol kappa, fluorescent DNA synthesis assay, 10 min; Potency, µM (doses to about 107 µM), usual class: inhibitors; hit rate 0.53% among 400,000
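Enzyme at 10 nM met test compounds for 15 min at room temperature. Substrate addition (50 nM final) began the reaction, which was monitored by fluorescence at 0 and 10 min.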
TbPGK inh: validation of Trypanosoma brucei phosphoglycerate kinase inhibitors | shares compounds with Pol kappa inh-1 | TbPGK coupled GAPDH assay, Kinase-Glo luminescence | Potency, µM (highest dose often 57.5 µM), most hits filed as inhibitors | hit rate 79% among 500; note: nearly all actives have a fitted effect of over 65% in size
POLI cherry-pick: Confirm cherry-picked inhibitors of human polymerase iota. Pol iota primer extension, TAMRA/BHQ fluorescence. hit rate 77% among 1,500. shares compounds with Pol kappa inh-1. Potency, µM, hits mostly inhibitors
Pol kappa inh-2: confirmation of human DNA polymerase kappa inhibitors; shares compounds with Pol eta inh-1; purified Pol-kappa, fluorescent strand-displacement substrate; Potency, µM, actives largely listed as inhibitors; hit rate 76% among 920; AID 720501
Pol eta inh-2: confirmation of human DNA polymerase eta inhibitors; shares compounds with Pol eta inh-1; Pol eta primer extension, TAMRA/BHQ fluorescence, 10 min; Potency, µM, most hits filed as inhibitors; hit rate 64% among 2,600; AID 720502
Large screens that a line does not name were inactive (follow-up assays come after a bar, where shown). Sampled rows, rich in hits. Any-hit rate of the full collection: about 2.4%. Calls come from the whole dose curve; as a rule, active = well fitted curve in the direction sought with a large enough effect; inconclusive = small, poorly fitted or top-dose-only effect, or another doubt; inactive = no such curve, though single readings can be large; an effect the other way counts as inactive or inconclusive.

O=C(O)c1ccc(N2C(=O)c3cccc4cccc(c34)C2=O)cc1	none
COc1ccc2c(c1)c(=O)oc1cc(OCC(=O)NC3CCCCC3)ccc12	POLB inh 22µM, POLI inh 25µM, Pol eta inh-1 79µM, Pol kappa inh-1 inconclusive | POLI cherry-pick inconclusive | Pol kappa inh-2 inconclusive | Pol eta inh-2 67
CCC(C)NC(=O)/C(=C/c1ccco1)c1ccccc1 (centres undefined)	none
O=C(O)c1ccc(CSc2nc3ccc(NC(=O)c4ccccc4C(=O)O)cc3s2)cc1	POLI inh inconclusive, Pol eta inh-1 25µM, WRN inhibitor inconclusive, FEN1 inh inconclusive | POLI cherry-pick inconclusive | Pol kappa inh-2 84 | Pol eta inh-2 inconclusive
CCCCC[C@H](O)/C=C/C=C\CCCCCCCC(=O)O	none (no result: POLB inh, POLI inh, Pol eta inh-1, WRN inhibitor, FEN1 inh)
C/C(=N/Nc1ccccc1C(=O)O)c1cccs1	none
COc1ccc(C(CC(=O)N2CCCC2)c2c(OC)cc(OC)c3c(-c4ccccc4)cc(=O)oc23)cc1 (centres undefined)	POLB inh 35.5µM, POLI inh 70.8µM, Pol eta inh-1 inconclusive, Pol kappa inh-1 79.4µM | POLI cherry-pick 33.6 | Pol eta inh-2 75.7
CN(Cc1ccco1)c1ncnc2ccc(-c3ccoc3)cc12	POLI inh 28.2µM, Pol kappa inh-1 inconclusive (no result: POLB inh, WRN inhibitor) | POLI cherry-pick 16.8 | Pol kappa inh-2 16.8 | Pol eta inh-2 37.9
O=S(=O)(c1cc(O)ccc1O)c1cccc2c(S(=O)(=O)c3cc(O)ccc3O)cccc12	POLI inh 7.94µM, Pol eta inh-1 4.47µM, WRN inhibitor 31.6µM, FEN1 inh 35.5µM, Pol kappa inh-1 17.8µM (no result: POLB inh) | TbPGK inh 3.66µM | POLI cherry-pick 8.44 | Pol kappa inh-2 9.47 | Pol eta inh-2 15.1
CCOc1ccccc1NC(=O)Cn1ccn(-c2ccccc2)c(=O)c1=O	none (no result: WRN inhibitor)
C=CCn1c(SCC(=O)c2ccc(O)c(O)c2)nnc1-c1cccnc1	POLB inh 1.26µM, POLI inh 7.08µM, Pol eta inh-1 3.98µM, WRN inhibitor 39.8µM, FEN1 inh inconclusive, Pol kappa inh-1 28.2µM | TbPGK inh 3.66µM | POLI cherry-pick 33.6 | Pol eta inh-2 26.9
COc1ccc(C2=NN(c3nc4ccccc4s3)C(=O)/C2=C\N(C)C)cc1	none
CCc1ccc(/C=C(/C#N)c2nc(-c3ccc(C)cc3)cs2)cc1	none (no result: WRN inhibitor)
CCOc1ccc(Nc2ccc(N)c(S(=O)(=O)O)c2)cc1	POLI inh 11µM, Pol eta inh-1 11µM, WRN inhibitor inconclusive, Pol kappa inh-1 32µM (no result: POLB inh) | POLI cherry-pick 75 | Pol kappa inh-2 75 | Pol eta inh-2 38
CCOC(=O)CN1C(=O)S/C(=C\c2ccc(-c3ccc(C(=O)O)c(Cl)c3)o2)C1=O	POLB inh inconclusive, POLI inh 20µM, Pol eta inh-1 10µM, FEN1 inh inconclusive, Pol kappa inh-1 39.8µM | POLI cherry-pick inconclusive | Pol kappa inh-2 16.8 | Pol eta inh-2 30.1
CCNc1nc(NCC)n2c(SCC(=O)Nc3ccc(OC(F)F)cc3)nnc2n1	POLI inh inconclusive, Pol eta inh-1 inconclusive (no result: POLB inh) | Pol eta inh-2 inconclusive
COc1ccc(/C=C/C(=O)c2ccc(OC)cc2OC)c(OC)c1	none
Cc1ccc(NC(=O)CN2C(=O)N/C(=C/c3cc(C)n(-c4ccc(C(=O)O)cc4)c3C)C2=O)cc1	POLB inh 50µM, POLI inh 35µM, Pol eta inh-1 22µM, Pol kappa inh-1 inconclusive | POLI cherry-pick 42 | Pol kappa inh-2 24 | Pol eta inh-2 27
NN=C1c2ccccc2C(=O)C1C(=O)C(c1ccccc1)c1ccccc1 (centres undefined)	POLI inh 39.8µM, Pol eta inh-1 inconclusive, WRN inhibitor 50.1µM, FEN1 inh inconclusive, Pol kappa inh-1 22.4µM (no result: POLB inh) | POLI cherry-pick 75.2 | Pol kappa inh-2 16.8 | Pol eta inh-2 84.9
CC(C)c1ccc(NS(=O)(=O)c2ccc3[nH]cc(C(=O)NCCc4ccccc4)c(=O)c3c2)cc1	POLB inh inconclusive (no result: WRN inhibitor)
Cc1cc(C)n2c(SCC(=O)N(CCC#N)c3ccc4c(c3)OCCO4)nnc2n1	Pol eta inh-1 20µM (no result: POLB inh, POLI inh, FEN1 inh, Pol kappa inh-1) | POLI cherry-pick 27 | Pol kappa inh-2 17 | Pol eta inh-2 48
Cc1ccc(SC2=C(N(C)C)C(=O)c3ccccc3C2=O)cc1	POLI inh 20µM, Pol eta inh-1 8.9µM (no result: POLB inh) | POLI cherry-pick inconclusive | Pol eta inh-2 76
Cc1cccn2c(=O)c3cc(C(=O)NC(C)(C)C)n(C)c3nc12	none (no result: WRN inhibitor)
O=c1[nH]c(=O)c2nc3c4ccccc4c4ccccc4c3nc2[nH]1	POLB inh inconclusive, Pol eta inh-1 28µM, WRN inhibitor inconclusive, FEN1 inh inconclusive | POLI cherry-pick 19 | Pol kappa inh-2 9.5
COc1ccc(/C=N/NC(=O)c2nn(-c3ccc(C)c(C)c3)c(=O)c3ccccc23)cc1	none
O=C(O)c1ccccc1C(=O)Nc1nccs1	none
CCCOc1ccc(C(=O)Nc2ccc(NC(=O)c3ccc(Br)cc3)cc2)cc1	none (no result: WRN inhibitor)
Cc1cccc(CCNC(=O)C2CCN(S(=O)(=O)c3cccc4nsnc34)CC2)c1	none
O=[N+]([O-])c1cccc(S(=O)(=O)Nc2nc3ccccc3nc2Nc2cccc(S(=O)(=O)N3CCCCC3)c2)c1	POLB inh inconclusive, Pol eta inh-1 inconclusive, WRN inhibitor inconclusive, FEN1 inh inconclusive
Cc1nn(-c2ccccc2)c(Cl)c1/C=N/Nc1ccc(S(=O)(=O)Nc2ccccc2C(=O)O)cc1[N+](=O)[O-]	POLB inh 45µM, POLI inh 40µM, Pol eta inh-1 35µM, WRN inhibitor inconclusive, FEN1 inh inconclusive, Pol kappa inh-1 inconclusive | POLI cherry-pick inconclusive | Pol kappa inh-2 24 | Pol eta inh-2 43
O=C(NC1CCCCC1)N1CCC(c2nc(-c3ccc(S(=O)(=O)N4CCCC4)cc3)no2)CC1	none
O=C(c1cccc(-n2cccc2)c1)N1CCN(S(=O)(=O)c2c(F)cccc2F)CC1	POLB inh inconclusive, POLI inh 22µM, Pol eta inh-1 20µM, WRN inhibitor inconclusive, Pol kappa inh-1 inconclusive | POLI cherry-pick 67 | Pol eta inh-2 76
